Here are results for 13 compounds from PubChem BioAssay (NCI).

Common to all, as to assay: NCI-60 one-dose screen, 48 h (100 = growth as untreated, 0 = no growth, -100 = all killed)
What all share (conditions): 10 µM unless noted

The test system of test [1] is NCI-H23 lung.
Test [2] concerns NCI-H226 lung.
Test [3] has as its system NCI-H322M lung.
For test [4], the system named is HOP-62 NSCLC.
Test [5] concerns NCI-H460 lung.
The test system of test [6] is HOP-92 NSCLC.
The test system of test [7] is NCI-H522 lung.
For test [8], the system named is A549/ATCC NSCLC.
Test [9] concerns 786-0 renal.
The subject of test [10] is COLO 205 colon.

SMILES strings stand for the structures. About 83,000 compounds went through this panel and 20% of them were active in at least one assay; those are over-represented in the sample as a whole.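 Activity criterion: percent growth below 10, measured after cells in 96-well plates were exposed to a single compound concentration for 48 hours.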 A number with no mark means an inactive call. Activity calls are given as the source filed them.

As to `COc1ccc2c(c1)c(-c1nn3cc(-c4ccncc4)nc3s1)cn2C`, the growth was 88.7% in [1]; 88.6% in test [2]; 85.4% in test [3]; 67% in test [4]; 53.1% in [5]; 11.6% in [6]. The growth in test [7] is 68.9%; in [8], 98.7%; in test [9], 93%; in test [10], 81.5%.

In the case of `CCCCOc1ccc(S(=O)(=O)N2CCN(c3nc(C)cc(N4CCOCC4)n3)CC2)cc1`, the growth in [1] is 41.7%; in test [2], 67.2%; in test [3], 62.2%; in [4], 59%; in test [5], 1.22% (active); in [6], 18.2%. Moreover, the growth in [7] was 88.8%; in test [8] it was 27.3%; in [9] it was 33.4%; in test [10], 5.81% (active).

Turning to `CCN(CC)CCOc1ccc(C(=C(c2ccccc2)C2CCCC2)c2ccc(OCCN(CC)CC)cc2)cc1`, the growth in test [1] was 16.7%; in test [2] it was 12.8%; in test [3], 59.5%; in test [4], 50.2%; in test [5] it was 17.2%; in test [6], -30.8% (active). Besides, the growth in test [7] was 2.43% (active); in test [8], 37.4%; in [9], 62.6%; in [10], -83.9% (active).

Consider `C(=N\Nc1nc(N/N=C/c2ccc3c(c2)OCO3)nc(N2CCCCC2)n1)/c1ccc2c(c1)OCO2`, for which the growth in [1] is 101%; in test [2] it was 101%; in test [3], 98.5%; in test [4], 123%; in test [5], 90.6%; in test [6], 96%. Moreover, the growth in [7] was 91.9%; in test [8], 91.4%; in [9] it was 86.6%; in [10], 85.9%.

In the case of `O=c1oc2ccc(-c3ccc(F)cc3F)cc2c(=O)n1-c1ccc(Br)cc1F`, the growth in test [1] is 60%; in test [2] it was 77.8%; in [3], 71.7%; in [4], 82.9%; in test [5], 45.9%; in test [6], -19.3% (active). Also, the growth is 12.1% in test [7], 84.4% in [8], 95.2% in test [9] and 121% in test [10].

On to `CC(=O)C1=C(C)NC(NNc2ccccc2)=NC1c1ccc([N+](=O)[O-])cc1` (stereo not given), for which the growth in test [1] is 95.3%; in test [2], 96.7%; in test [3] it was 84.6%; in test [4], 113%; in test [5], 99.9%; in test [6], 99.7%. Also, the growth in test [7] is 76.9%; in test [8], 88.1%; in test [9] it was 97.8%; in test [10] it was 106%.

On to `CN1CCN(Cc2ccc(NC(=O)c3cncc(C#Cc4cnc5ccc(OCCCS(C)(=O)=O)nn45)c3)cc2C(F)(F)F)CC1`, for which the growth was -50.9% (active) in test [1]; -60.1% (active) in test [2]; -16.6% (active) in [3]; -47.7% (active) in [4]; -64.1% (active) in test [5]; -27.3% (active) in [6]. For the same compound, the growth in test [7] was -76% (active); in test [8], -9.65% (active); in test [9], -16% (active); in test [10], -66.9% (active).

Turning to `N#Cc1cnc2ccc(-c3cnc4n[nH]nc4c3)cc2c1N1CCc2cc(F)c(Cl)cc21`, the growth was 14.4% in test [1]; 11.7% in [2]; 11.1% in test [3]; 11.8% in test [4]; 17.5% in test [5]; 4.22% (active) in [6]. The growth was -10.1% (active) in [7], 11.2% in [8], 16.7% in [9] and 37.8% in [10].

`N/C(=N\C(N)=N\c1nc2ccccc2s1)c1ccc(Cl)cc1`: the growth was 75.1% in test [1]; 77.8% in test [2]; 88.3% in [3]; 1.11% (active) in test [4]; 52.5% in test [5]; 84.6% in test [6]. The growth was 80.8% in test [7], 20.9% in [8], 102% in [9] and 104% in [10].

Turning to `CC(=O)Nc1cc(N2CCOCC2)c2nc(NC(=O)c3[nH]c(C)c(Cl)c3Cl)sc2c1`, the growth is 77.2% in test [1]; 37.3% in test [2]; 92.1% in [3]; 69.2% in [4]; 64% in test [5]; 119% in test [6]. Besides, the growth in [7] is 71.8%; in [8], 71.9%; in [9], 44.5%; in test [10], 104%.

On to `COC(=O)c1ccc(NC2=C(Cl)C(=O)c3nc(C)ccc3C2=O)cc1`, for which the growth in [1] was 54.8%; in test [2], 81.3%; in test [3], 101%; in test [4], 96.8%; in test [5], 92.3%; in [6] it was 142%. The growth in test [7] is 59.6%; in test [8], 94.1%; in test [9], 85.7%; in [10] it was 111%.

As for `CN(C)S(=O)(=O)c1ccc(-c2nc(C(Cl)Cl)nc3cc(-c4ccc(F)cc4)nn23)cc1`, the growth in test [1] is -3.27% (active); in [2] it was 45.4%; in [3] it was 31%; in test [4], 9.75% (active); in test [5] it was 1.94% (active); in test [6] it was 14.6%. The growth is -16.5% (active) in [7], 7.5% (active) in test [8], 72.6% in [9] and 2.25% (active) in [10].

Take `NS(=O)(=O)c1ccc(Nc2nc(N/N=C/c3ccc4c(c3)OCO4)nc(Nc3ccccc3)n2)cc1`: the growth in [1] was 25.1%; in test [2], 65%; in [3], 61.3%; in [4], 29%; in test [5], 2.83% (active); in test [6], 66%. In addition, the growth was 60.8% in test [7], 74.7% in test [8], 61.1% in test [9] and 49.7% in [10].
